Screens deposited in PubChem by several laboratories.
CYP2C9 act: human CYP2C9 activators, primary screen, biochemical, luminescence. Cytochrome P450 2C9 (Homo sapiens), P11712. recombinant CYP2C9, luciferin-H conversion; stronger effect = higher value; factor 1 = untreated enzyme, 0 = blocked. activation factor at 5 µM. 1.4% of 96,000 active;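 active = activation factor of 2 or more for CYP2C9 at a 5 µM dose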
CYP2C9 inh: blockers of cytochrome P450 2C9 activity – biochemical, luminescence, ADME assay, primary screen; P11712; CYP2C9 Supersomes, luciferin-H conversion; inhibition, % at 5 µM; 20% of 96,000 active;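 active = blocking of liver enzyme CYP2C9 beyond about 50% at 5 µM, limit read from the data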
E-sel TNF inh: E-selectin induction blockers in HUVEC – imaging, immunofluorescence, high content, primary screen | HUVEC TNFa-induced E-selectin immunofluorescence | inhibition, % at 2 µM | 0.71% of 120,000 active | AID 1246, 2008;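 active = inhibition above the batch mean plus 3 SD, and confirmed as a hit on visual image review, cut at about 43% in these data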
CYP2C19 activ: human CYP2C19 activators, primary screen, biochemical, luminescence; Cytochrome P450 2C19 (Homo sapiens), P33261; recombinant CYP2C19, luciferin-H EGE luminescence; stronger effect = higher value; 0 = fully inhibited enzyme, 1 = untreated enzyme; activation factor at 5 µM; 96,000 tested, under 10 active; AID 1025, 2008;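 active = activation factor of at least 2 at 5 µM in the primary screen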
Target sequence (P33261 whole entry, looked up): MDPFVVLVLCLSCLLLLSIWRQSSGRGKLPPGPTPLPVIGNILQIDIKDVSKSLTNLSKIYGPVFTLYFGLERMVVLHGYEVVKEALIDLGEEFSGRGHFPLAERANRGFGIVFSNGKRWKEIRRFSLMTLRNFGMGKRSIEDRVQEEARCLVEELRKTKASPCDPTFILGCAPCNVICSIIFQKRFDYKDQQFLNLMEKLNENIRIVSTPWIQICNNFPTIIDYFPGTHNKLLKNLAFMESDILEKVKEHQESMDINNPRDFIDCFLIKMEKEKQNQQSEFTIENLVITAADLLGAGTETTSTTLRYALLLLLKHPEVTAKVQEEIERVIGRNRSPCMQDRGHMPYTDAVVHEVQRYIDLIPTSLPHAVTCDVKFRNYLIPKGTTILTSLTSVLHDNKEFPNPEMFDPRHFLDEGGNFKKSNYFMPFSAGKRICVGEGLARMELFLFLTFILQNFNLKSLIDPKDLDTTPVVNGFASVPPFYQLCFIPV
CYP2C19 inhib: blockers of cytochrome P450 2C19 activity – biochemical, luminescence, ADME assay, primary screen; P33261; CYP2C19 Supersomes, luciferin-H EGE luminescence, 30 min; inhibition, % at 5 µM; 21% of 96,000 active; AID 778, 2007;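 active = CYP2C19 inhibition above a set limit at 5 µM in the primary screen, cut at about 50% in these data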
cytoskel mod: modifiers of F-actin cytoskeleton organization, primary screen, imaging, HUVEC, phalloidin staining, high-content imaging; 0.18% of 91,000 active; HUVEC TNFa F-actin phalloidin imaging; inhibition, % at 2 µM; AID 836, 2007;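 active = inhibition above the batch mean plus 3 SD and confirmed as a hit by visual image inspection, cut at about 30% in these data, passing the limit was not always enough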
A number is an active result; 0 = inactive; - = no result shown. Only some compounds are listed: those with a hit (about 22% of all), similar ones and a draw of the others.

SMILES	CYP2C9 act	CYP2C9 inh	E-sel TNF inh	CYP2C19 activ	CYP2C19 inhib	cytoskel mod
O=C(OCc1nc2ccc(Cl)cc2n1CCO)c1ccccc1	-	-	0	-	-	-
O=C(Nc1nc(-c2ccccc2)cs1)C1CCCN(S(=O)(=O)c2ccccc2)C1 (stereo not given)	0	69	-	0	0	0
CCOc1ccc(S(=O)(=O)Nc2cccnc2)cc1	0	66	-	0	94	-
CC1CCCN(c2ccc(/C=C(\C#N)c3nn(-c4ccccc4)c(N)c3C#N)cc2[N+](=O)[O-])C1 (stereo not given)	0	80.1	0	0	0	0
COc1ccccc1C1(O)CC2CCC(C1)N2S(=O)(=O)c1ccc(C(C)=O)cc1 (stereo not given)	0	0	0	0	0	0
CCCCCCCCCOC(=O)C[n+]1csc(CCO)c1C	0	0	0	0	76	0
CCOc1ccc(-c2nnn(CC(=O)Nc3cc(OC)cc(OC)c3)n2)cc1OCC	0	0	-	0	0	0
CC(NC(=O)COC(=O)Cc1ccsc1)C1CC2CCC1C2 (stereo not given)	0	0	0	0	92	0
COc1ccc(/C=N/NS(=O)(=O)c2ccccc2)cc1OC(=O)c1ccc(C)cc1	0	89	0	0	0	0
CCCCCC(=O)N(O)C1CC(=O)N(c2ccccc2)C1=O (stereo not given)	0	0	0	0	0	0
C=CCn1c(SCC(=O)Nc2c(C)n(C)n(-c3ccccc3)c2=O)nc2scc(-c3ccccc3)c2c1=O	0	83	0	0	0	0
COc1cc(OC)c(C#N)c(S(=O)Cc2ccccc2)c1 (stereo not given)	2.3	0	0	0	99	0
COc1ccc(OCc2nnc(SC(C)C(=O)Nc3nccs3)n2-c2ccccc2)cc1 (stereo not given)	0	60	0	0	0	0
O=C(N1CCOCC1)C1(c2ccc(Cl)cc2)CCCC1	0	0	0	0	88	0
O=C(CCn1c(=O)[nH]c2ccsc2c1=O)NCCc1ccc(Cl)cc1	0	0	0	0	70.0	0
Cc1cc(=O)oc(C)c1C(=O)NC12CC3CC(CC(C3)C1)C2	0	0	0	0	0	0
COc1ccc(S(=O)(=O)N2CCN(C(=O)c3cccs3)CC2)cc1	0	0	0	0	94	0
O=S(=O)(c1ccccc1Cl)N1CCC(O)(c2ccc3c(c2)OCO3)CC1	0	0	0	0	97.1	-
COc1ccc(NC(C)c2cc(Cl)ccc2O)cc1 (stereo not given)	0	0	0	0	58	0
O=C(CSCc1ccc(Cl)cc1)Nc1ccc2c(c1)OCO2	-	-	0	-	-	0
Clc1ccc2nc(CN3CCCCCC3)cn2c1	0	0	0	0	0	0
N#CC1=C(SCC(=O)Nc2cccc3cccnc23)NC(=O)C(C#N)C12CCCCC2 (stereo not given)	0	91	0	0	78	0
CC(C)(C)c1cc(OC(=O)c2ccncc2)ccc1O	-	-	93	-	-	0
COC(=O)c1sc(=S)n(-c2cc(F)ccc2F)c1N	0	0	0	0	0	0
Cc1ccc(-n2nc3c(c2NC(=O)c2ccc4c(c2)OCO4)CSC3)cc1	-	-	0	-	-	0
SMILES	CYP2C9 act	CYP2C9 inh	E-sel TNF inh	CYP2C19 activ	CYP2C19 inhib	cytoskel mod
O=C(NCc1nnc(SCC(=O)N2CCN(c3ccccc3)CC2)o1)c1ccco1	-	-	0	-	-	0
OCc1cc(CO)c(O)c(CCc2ccccc2)n1	0	0	0	0	0	0
CC12CCC(=O)N1c1ccccc1C(=O)N2c1ccccc1 (stereo not given)	0	0	0	0	0	0
Cc1cc(OCc2cc3c(cc2Cl)OCO3)c2c(C)cc(=O)oc2c1	-	-	0	-	-	-
CS(=O)(=O)Nc1ccc2c3c(cccc13)CC2	2.5	0	0	0	0	0
COc1ccc(CNC(=O)CCS(=O)(=O)c2cccc3nonc23)cc1	0	0	0	0	73.8	-
CCc1cccc(Nc2cc(C)nc3nc(C)nn23)c1	-	-	0	-	-	-
CCOc1ccccc1N1Cc2ccccc2C1	0	0	0	0	0	0
CC(/C=C(\NC(=O)c1ccccc1)C(=O)N=Nc1c(O)[nH]c2ccc(C)cc12)=C\c1ccccc1	0	52.9	0	0	0	0
Cc1[nH]n(-c2ccccc2)c(=O)c1C(c1ccc(O)c([N+](=O)[O-])c1)c1c(C)[nH]n(-c2ccccc2)c1=O	-	-	-	-	-	0
CSc1ccc(OC2CCN(Cc3ccccc3)CC2)cc1	-	-	0	-	-	-
CC(C)(C)NC(=O)NC(=O)COC(=O)CNC(=O)c1cc(Cl)cc([N+](=O)[O-])c1	-	-	0	-	-	-
O=C1CCC(=O)N1CN(C(=O)c1ccco1)c1ccccc1	0	0	-	0	0	0
CCOC(=O)c1[nH]c2cc(OC)c(OC)cc2c1NC(=O)c1ccc2c(c1)OCO2	0	0	-	0	0	0
CC(=O)Nc1ccc2nc(SCC(=O)NCCOc3ccccc3)sc2c1	-	-	0	-	-	-
Cc1cc(C(=O)N2CCCc3ccccc32)no1	0	0	0	0	0	0
CC1=C(C(=O)OC(C)C)C(c2cccc(F)c2)N2C(=O)C(C)SC2=N1 (stereo not given)	0	70	-	0	81	-
CC(C)c1ccccc1NC(=S)NCCCn1ccnc1	-	-	0	-	-	-
O=C1c2ccccc2C(=O)N1CCCCN(C(=O)c1cccc([N+](=O)[O-])c1)c1ccc(Cl)cc1	0	60.6	0	0	69.2	0
O=S(=O)(Cc1ccccc1)N1CCN(Cc2ccc3c(c2)OCO3)CC1	0	53.5	0	0	91.0	0
Cc1ccc(Nc2cc(-n3nc(C)cc3C)ncn2)c(C)c1	0	0	0	0	54	-
COc1ccc(S(=O)(=O)NCCCN2CCOCC2)c2ccccc12	0	0	0	0	97	-
CC(=O)c1cc2c(cc1NC(=O)CN1CCN(C(=O)c3ccco3)CC1)OCO2	-	-	-	-	-	0
N#C/C(=N\Nc1ccccc1)C(=N)N1CCCCC1	0	0	0	0	0	0
CCc1ccc(CN(C)Cc2nc(COc3ccccc3)no2)nc1	-	-	0	-	-	-
SMILES	CYP2C9 act	CYP2C9 inh	E-sel TNF inh	CYP2C19 activ	CYP2C19 inhib	cytoskel mod
CC(C)C(NC(=O)c1ccccc1NC(=O)c1ccco1)C(=O)O (stereo not given)	0	0	0	0	0	0
O=C(Oc1ccccc1)c1cccc(N2C(=O)CCC2=O)c1	0	51	0	0	66	-
c1ccc(C(c2ccccc2)N2CCN(c3nc4ccccc4n4cnnc34)CC2)cc1	0	0	0	0	0	0
N#Cc1nc(-c2ccco2)oc1N1CCC(Cc2ccccc2)CC1	0	91	0	0	82	0
COc1ccccc1NC(=O)c1sc2ncn(Cc3cccc(C)c3)c(=O)c2c1C	0	0	0	0	0	0
COc1ccc2nc3sc(C(=O)NCc4cccs4)c(N)c3cc2c1	0	56.5	-	0	77.3	0
N#Cc1cccc(NC(=O)CCn2ccnc2)c1	0	87	0	0	95	0
